Bioassay records (PubChem BioAssay)
The full list was thinned out, with hits kept by preference.
ST2 IL33 inh = blocks human ST2 binding to IL-33; Q01638; inhibition, % for hits at 17 µM; AlphaLISA ST2-Fc/biotin-IL-33 interaction, 1 h; 78,000 tested, 2.3% active; in the data active = inhibition above about 30%
Target sequence (Q01638 whole entry, looked up): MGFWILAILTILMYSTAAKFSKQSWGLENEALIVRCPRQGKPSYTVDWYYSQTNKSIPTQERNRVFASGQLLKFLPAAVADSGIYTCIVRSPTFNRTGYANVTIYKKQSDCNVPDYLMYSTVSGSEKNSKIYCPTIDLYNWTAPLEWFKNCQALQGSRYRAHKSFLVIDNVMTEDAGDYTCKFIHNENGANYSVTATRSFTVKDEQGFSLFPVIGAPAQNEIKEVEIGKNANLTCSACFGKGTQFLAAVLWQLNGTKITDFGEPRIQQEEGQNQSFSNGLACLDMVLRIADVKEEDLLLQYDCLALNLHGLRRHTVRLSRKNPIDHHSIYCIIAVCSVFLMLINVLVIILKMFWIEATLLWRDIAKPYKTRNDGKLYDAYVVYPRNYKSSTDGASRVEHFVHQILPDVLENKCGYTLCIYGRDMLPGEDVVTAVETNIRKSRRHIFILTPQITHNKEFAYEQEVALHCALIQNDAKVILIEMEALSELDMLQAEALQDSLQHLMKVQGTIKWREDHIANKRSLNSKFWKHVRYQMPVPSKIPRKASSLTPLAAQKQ
Hits are given with their value; n = inactive.

SMILES	ST2 IL33 inh
O=C(O)CCC(=O)N1N=C(c2cccs2)CC1c1ccc(F)cc1 (stereo not drawn)	n
C=CCNc1nc2ccccc2nc1NS(=O)(=O)c1ccc(Br)cc1	33%
CSc1cccc(N2C(=O)NC3CC2(C)Oc2ccccc23)c1 (stereo not drawn)	n
CCOC(=O)c1c(-c2ccccc2)oc2ccc(OCC(=O)OC(C)(C)C)cc12	n
COc1ccc(CN2CCCCCC2)cc1	n
Oc1ccc(C(O)Cn2cc(CCc3ccccc3)nn2)cc1 (stereo not drawn)	n
COCCCNc1nc2c(c(=O)n(C)c(=O)n2C)n1Cc1ccccc1F	n
CCOCCCNC(=O)c1cn(C)c(=O)c2c1c1ccccc1n2C	n
CN(C)Cc1ccc(C(=O)NC2CCCN(C3CCCCCC3)C2)o1 (stereo not drawn)	n
CC(NC(=O)c1ccc2c(c1)NC(=O)C(N1CCCC1)S2)c1ccccc1 (stereo not drawn)	n
Fc1ccc(C2=CSC3=NCCN23)cc1	n
CC(C)c1cc(C(=O)N2C[C@@H]3C[C@H](C2)[C@@H]2CCCC(=O)N2C3)n[nH]1	n
CCOC(=O)c1c(C)oc2c(Cl)cc(NS(=O)(=O)c3ccc(CC)cc3)cc12	n
COc1ccc(C2CC(c3cccc(Br)c3)n3nc(N)nc3N2)cc1 (stereo not drawn)	n
COc1cc2c(cc1OC)CN(C(=O)c1cn(CCCc3ccccc3)nn1)CC2	n
O=[N+]([O-])c1cccc(C=Nc2ccc(-c3nc4ncccc4o3)cc2)c1O	n
CCCCNC(=O)CN1C(=O)/C(=C/c2ccccc2F)Sc2ccccc21	n
COc1ccc(N=Cc2c(Nc3ccccc3)nc3c(C)cccn3c2=O)cc1	n
CCCCNc1nc(Nc2ccc(Cl)cc2)nc(N2CCOCC2)n1	n
COc1ccc(/C=C2/C(=O)N(c3ccc(Cl)c(Cl)c3)N=C2C)cc1OC	65.0%
O=C(O)CCC(=O)N1N=C(c2cccs2)CC1c1ccccc1Cl (stereo not drawn)	n
CC(C)N(CCN1CCCCCC1)Cc1ccc(C(=O)O)cc1	n
CC(C)C(Cn1ccnc1)NC(=O)c1ccccc1N1CCOCC1 (stereo not drawn)	n
O=C(CCc1ccco1)NC1CCCN(CCc2ccccc2)C1 (stereo not drawn)	31%
C=CCN1C(=O)C(=O)C(=C(O)c2ccc(OC)cc2)C1c1ccc(F)cc1 (stereo not drawn)	n
SMILES	ST2 IL33 inh
CC(=O)Oc1ccc2c(=O)c(Oc3ccccc3)c(C)oc2c1OC(C)=O	n
COc1ccc(C(Nc2cc(C)ccn2)c2ccc3ccc(C)nc3c2O)cc1OC (stereo not drawn)	n
Cn1cnnc1SCC(=O)c1cccs1	n
Cc1cccn2c(=O)c(C=NCCO)c(NCc3ccccc3)nc12	n
O=C(Nc1cc(Cl)ccc1Cl)c1cccc(Br)c1	n
Cc1cc(Oc2cc(C#N)c(C#N)cc2[N+](=O)[O-])cc(C)c1Cl	39.0%
O=C(O)c1cc2c3c(c1)C1C=CCC1C(c1ccc(F)cc1)N3CC1CC=CC21 (stereo not drawn)	n
CCN(Cc1ccccc1)Cc1ccc(N(C)C)cc1	36.0%
Cc1cc(C)nc(NC(=O)c2cc(-c3ccccc3)nc3ccccc23)n1	n
CN(C(=O)Cc1ccccc1)c1ccccc1	36.0%
O=C1CCCc2sc([N+](=O)[O-])cc21	n
Cc1cc(S(=O)(=O)N(CCCC(=O)O)Cc2ccc(Br)cc2)ccc1F	n
CCn1nc(C)c(C(C)NC(=O)c2ccccc2-c2ncc[nH]2)c1C (stereo not drawn)	n
CN(CC(=O)NC1CCCN(c2ccc(C(F)(F)F)cn2)C1)Cc1cccnc1 (stereo not drawn)	n
O=C1Nc2ccc(Br)cc2/C1=C/c1ccsc1	39.0%
CCCN(Cc1cccnc1)C(=O)C1CCN(Cc2ccco2)CC1	n
O[C@@H]1CN(Cc2cc3n(n2)CCCNC3)CC[C@H]1c1ccc2c(c1)OCO2	n
c1ccc2c(c1)Nc1ccc3ccccc3c1S2	39%
O=C(c1cccn2c(=O)c3sccc3nc12)N1CCN(c2ccccn2)CC1	n
CCOC(=O)C1CCN(C(=O)CCc2nc(-c3ccc(C)cc3)no2)CC1	n
COc1ccc(NC(=O)Cc2ccccc2[N+](=O)[O-])cc1OC	n
Cc1ccc(/C=C2/Sc3ccccc3N(CC(=O)NCc3ccccn3)C2=O)cc1	32%
COc1cc(/C=C2\SC(N)=NC2=O)cc(OC)c1O	n
Cc1cc(NC(=O)CN2C(=O)S/C(=C\c3ccccc3)C2=O)no1	n
OC[C@H]1O[C@@H](OCCc2ccccc2)[C@H](O)[C@@H](O)[C@@H]1O	n
SMILES	ST2 IL33 inh
COc1cccc(C(C)N(C)C(=O)c2cc(Cn3ccnc3C(C)C)[nH]n2)c1 (stereo not drawn)	n
CNc1nc2c(C)cccn2c(=O)c1C=Nc1ccc(Cl)cc1	n
O=C(Cn1ncc2ccccc21)N1CCC(n2cc(-c3ccccn3)nn2)CC1	n
O=C(NC(Nc1ccc([N+](=O)[O-])cc1)C(=O)c1ccccc1)c1ccccc1 (stereo not drawn)	n
CCCN(CCC)CCCNC(=O)c1cc2cc3ccc(Cl)cc3nc2o1	n
Nc1ccc(Cl)c2c1C(=O)c1ccccc1C2=O	42.0%
O=C(Nc1ccc(I)cc1)c1cccc([N+](=O)[O-])c1	n
CC(=O)N(c1ccc2oc3c(c2c1)CCCC3)S(=O)(=O)c1cc([N+](=O)[O-])ccc1C	n
Cc1cccc(Nc2nc(O)c(C3=c4cc(Br)ccc4=NC3=O)s2)c1C	42.0%
Cc1cc(C)c(C#N)c(SCC(=O)c2ccc(F)cc2)n1	n
CC(C)C(NC(=O)c1cc2ccccn2n1)c1nnc2n1CCNCC2 (stereo not drawn)	n
CC1=C(C(=O)Nc2cccc(F)c2)C(c2ccsc2)C2=C(CCCC2=O)N1 (stereo not drawn)	n
O=C(O)c1cc2c3c(c1)C1C=CCC1C(c1ccccc1F)N3CC1CC=CC21 (stereo not drawn)	n
CCCSc1nc2nc3c(cc2c(=O)n1-c1ccc(OC)cc1)COC(C)(C)C3	44%
CC(C)C(NS(=O)(=O)c1cccs1)C(=O)NC1CCCCCC1 (stereo not drawn)	n
Cc1ccc2[nH]cc(-c3cnc(N)cn3)c2c1	n
Cc1ccc(S(=O)(=O)N2CCN(c3nc(C)cc(N4CCCC4)n3)CC2)cc1	n
Cc1ccc(/C=C(\C#N)c2nc(-c3ccc(C)cc3)cs2)cc1	54.0%
CCc1cc2c(=O)oc(-c3ccccc3C)nc2s1	33%
N#Cc1ccccc1NC(=O)c1ccc([N+](=O)[O-])cc1	n
c1csc(C2=NN3C(C2)c2ccccc2OC32CCCC2)c1 (stereo not drawn)	n
O=C(c1ccc(-n2cnnc2)cc1)N1CCC(O)(c2ccc(F)cc2)CC1	n
CC1CC(C)CN(C(=O)C2(S(=O)(=O)c3ccc(Cl)cc3)CC2)C1 (stereo not drawn)	n
COCCNC(=O)[C@@H](C)[C@@H]1CC[C@@]2(C)CC[C@H](NC(=O)c3ccccc3)[C@@H](C)[C@@H]2[C@H]1O	n
Cc1oc(-c2ccc(Cl)cc2)nc1CSCC(=O)NCCCN1CCCC1	n
Cc1cccc(NC(=O)/C(C#N)=C/c2cc(C)n(-c3ccc(F)cc3)c2C)c1	n
O=C(CSc1nnc(-c2ccco2)n1-c1ccccc1)NCC1CCCO1 (stereo not drawn)	n
COc1ccc(Oc2ccc(N)cc2)cc1	39%
